In PubChem BioAssay (NCI):
About 83,000 compounds went through this panel and 20% of them were active in at least one assay; those are over-represented in the sample as a whole.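 Single-dose data. Exposure time 48 hours. Values below 10 considered active.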 A number with no mark means an inactive call. Active and inactive are the calls of the source.

Experiments:
Test in all cases: NCI-60 one-dose screen, 48 h (100 = growth as untreated, 0 = no growth, -100 = all killed)
Details in all cases: 10 µM unless noted
DU-145 prostate = system: DU-145 prostate
K-562 leukemia = system: K-562 leukemia
MALME-3M melanoma = system: MALME-3M melanoma
MDA-MB-231 breast = system: MDA-MB-231 breast
RXF 393 renal = system: RXF 393 renal
SF-268 CNS = system: SF-268 CNS
SF-295 CNS = system: SF-295 CNS
SF-539 CNS = system: SF-539 CNS
UACC-257 melanoma = system: UACC-257 melanoma
M14 melanoma = system: M14 melanoma
HCT-15 colon = system: HCT-15 colon
HT29 colon = system: HT29 colon
SNB-75 CNS = system: SNB-75 CNS
SNB-19 CNS = system: SNB-19 CNS
U251 CNS = system: U251 CNS
PC-3 prostate = system: PC-3 prostate
SK-MEL-5 melanoma = system: SK-MEL-5 melanoma
UACC-62 melanoma = system: UACC-62 melanoma
LOX IMVI melanoma = system: LOX IMVI melanoma
SK-MEL-28 melanoma = system: SK-MEL-28 melanoma

| Structure (SMILES) | growth (DU-145 prostate) | growth (K-562 leukemia) | growth (MALME-3M melanoma) | growth (MDA-MB-231 breast) | growth (RXF 393 renal) | growth (SF-268 CNS) | growth (SF-295 CNS) | growth (SF-539 CNS) | growth (UACC-257 melanoma) | growth (M14 melanoma) | growth (HCT-15 colon) | growth (HT29 colon) | growth (SNB-75 CNS) | growth (SNB-19 CNS) | growth (U251 CNS) | growth (PC-3 prostate) | growth (SK-MEL-5 melanoma) | growth (UACC-62 melanoma) | growth (LOX IMVI melanoma) | growth (SK-MEL-28 melanoma) |
| --- | --- | --- | --- | --- | --- | --- | --- | --- | --- | --- | --- | --- | --- | --- | --- | --- | --- | --- | --- | --- |
| C=C1C(=O)O[C@H]2[C@H]1CC/C(COC(=O)C(=O)c1c[nH]c3ccccc13)=C\CC[C@@]1(C)O[C@@H]21 | -31.4% (active) | -4.12% (active) | -63.1% (active) | -56.8% (active) | -89.1% (active) | -46.3% (active) | 56.6% | -65.3% (active) | -69.3% (active) | -57.2% (active) | -42.9% (active) | -55.3% (active) | -55% (active) | 30.3% | -82.3% (active) | -66.8% (active) | -89.6% (active) | -82.2% (active) | -81.1% (active) | -54% (active) |
| c1coc(-c2c3ccc(=[N+]4CCCCC4)cc-3oc3cc(N4CCCCC4)ccc23)c1 | -96.2% (active) | -49.9% (active) | -71.9% (active) | -56.5% (active) | -93.8% (active) | -83.4% (active) | -75.2% (active) | -93.3% (active) | -75.4% (active) | -94.3% (active) | -80.7% (active) | -80.9% (active) | -67.8% (active) | -93.2% (active) | -85.2% (active) | -73.8% (active) | -90.7% (active) | -81.3% (active) | -87.2% (active) | -88.7% (active) |
| O=C(NCCc1ccc(O)c(O)c1)C12CC3CC(CC(C3)C1)C2 | 101% | 92.6% | 107% | 85.5% | 101% | 89.6% | 128% | 80.4% | 98.8% | 103% | 91.8% | 102% | 82% | 98.5% | 101% | 73.5% | 96% | 90.3% | 89.1% | 104% |
| COC(=O)[C@]12CC[C@@H](C)[C@H](C)[C@@H]1C1=CC[C@@H]3[C@@]4(C)C(C=O)=C[C@@](C)(COC(C)=O)[C@@H]4C(=O)C[C@@]3(C)[C@]1(C)CC2 | 42.6% | 24.3% | 65.7% | 46.8% | 55.8% | 42.2% | 32.1% | 53.7% | 37.8% | 19.5% | 21.5% | 23.8% | 33.5% | 37.4% | 27.1% | 13.3% | 51.9% | 42.1% | 33.5% | 65.5% |
| Cc1c(C(=O)NC(Cc2ccccc2)C(O)C(=O)NCc2ccc(F)cc2)[nH]c2ccccc2c1=O (stereo not given) | 109% | 94.2% | 111% | 102% | 114% | 104% | 103% | 108% | 103% | 109% | 103% | 102% | 99.1% | 100% | 90.2% | 103% | 103% | 111% | 101% | 107% |
| COc1ccccc1N1C(=O)/C(=C/C2=Cc3ccccc3OC2)SC1=S | 100% | 75% | 92.9% | 88.1% | 103% | 109% | 91.5% | 103% | 100% | 98.2% | 65.3% | 99.6% | 97.8% | 91.1% | 95.7% | 77.1% | 97.7% | 86% | 105% | 92.8% |
| O=C1Nc2ccccc2/C1=C/c1cn(C(=O)c2ccc(Cl)cc2)c2ccccc12 | 118% | 85.7% | 118% | 77.7% | 130% | 99.9% | 114% | 99.4% | 99.7% | 102% | 92.1% | 110% | 87.7% | 99.1% | 99.4% | 95.7% | 97.7% | 89.3% | 100% | 93% |
| O=C(O)c1ccc2c(c1)CCC2 | 118% | 91.3% | 106% | 117% | 120% | 111% | 103% | 105% | 105% | 101% | 104% | 103% | 107% | 103% | 104% | 106% | 108% | 113% | 97% | 112% |
| COc1cc(C2CC(=O)Nc3c2c(C)nn3-c2nc3ccccc3[nH]2)c(OC)c(OC)c1OC (stereo not given) | 53.8% | 20.5% | 55.1% | 72.3% | 61.5% | 50.9% | 19.8% | 63.7% | 60.6% | 17% | 33% | 80.7% | 1.94% (active) | 62.9% | 42% | 51.9% | 46.7% | 40.7% | 67.7% | 72.3% |
| O=C(/C=C/c1ccc(Cl)nc1)c1ccc(Cl)cc1Cl | 108% | 7.65% (active) | 105% | 107% | 104% | 102% | 91.1% | 107% | 94.5% | 97.6% | 69.2% | 75.8% | 108% | 88.3% | 64% | 101% | 99.5% | 97.2% | 6.52% (active) | 101% |
| COc1cc(Cn2ncc3ccc(NC(=O)c4cc5ccccc5oc4=N)cc32)cc(OC)c1OC | 88.5% | 16.3% | 54% | 54.4% | 73.3% | 85.8% | 63.6% | 29.5% | 98.8% | 29.5% | 27.2% | 15.8% | 90.9% | 70.9% | 62.9% | 47.1% | 61.6% | 55.2% | 63.6% | 51.3% |
| CCCCCCCOc1c(OC)cc(C2CC(=O)Nc3c2c(C)nn3-c2nc3ccccc3[nH]2)cc1OC (stereo not given) | 29.6% | 21% | -51.5% (active) | -66.3% (active) | -40.1% (active) | -9.44% (active) | -57.4% (active) | -88.5% (active) | 10.1% | 4.61% (active) | 0.5% (active) | -2.41% (active) | -31.5% (active) | 16.1% | -58.2% (active) | 12% | -83.7% (active) | -49.2% (active) | -89.2% (active) | -9.72% (active) |
| COC(=O)c1c2c(c[n+]([O-])c1C)C(=O)C=CC2=O | 74.1% | 2.05% (active) | -97.1% (active) | 49.9% | 57.3% | 68.7% | 103% | 83.5% | -35.1% (active) | -64.5% (active) | 12.4% | 106% | 125% | 79.8% | 37.7% | 65.8% | 72% | 0.925% (active) | 47.3% | 49% |
| COc1ccc(-c2cc(-c3ccc(Nc4nc(Nc5ccc(Cl)cc5)nc(Nc5ccc(Cl)cc5)n4)cc3)nc(N)c2C#N)cc1 | 37.7% | 30.1% | -70.3% (active) | -30.7% (active) | -32.5% (active) | 59% | 415% | -48.7% (active) | -13.2% (active) | 24.9% | 10.6% | 2.33% (active) | -74.1% (active) | 105% | 10.9% | 4.49% (active) | -67.5% (active) | 42.4% | -75.1% (active) | -47.5% (active) |
| CC(=O)N1C(=S)NC(=O)C1Cn1c(-c2ccccc2)nc2ccccc21 (stereo not given) | 110% | 101% | 101% | 90.4% | 96.5% | 99.2% | 105% | 97.1% | 107% | 103% | 98.3% | 107% | 76.2% | 93.3% | 101% | 97.8% | 99.1% | 91.5% | 95.8% | 106% |
